Inconclusive results are not listed. Values without a mark were called inactive. The source made the active and inactive calls. Calls follow the shape of the dose curve; as a rule, active = well fitted inhibition curve with a large enough effect; inconclusive = small, poorly fitted or top-dose-only effect; inactive = flat fitted curve, though single readings scatter.
test: P-glycoprotein substrates identified in KB-8-5-11 adenocarcinoma cell line, qHTS therapeutic library screen (AID 1346987); settings: KB-8-5-11 (P-gp overexpressing) viability, CellTiter-Glo, 72 h; series mostly up to 44.5 µM; activity change, negative = cytotoxicity: at the top concentration; also: nearly all actives have a fitted effect of over 65% in size
Outline: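 Luminescence from CellTiter-Glo, read 5 min after addition, quantified survival of KB-8-5-11 (P-gp-overexpressing) cells exposed to compounds for 72 h. AC50 was derived from concentration-response curves.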
% is scaled to controls: 0 for no effect and ±100 for the full control effect; potency is read from the fitted curve at half-maximal effect.

Row | Structure (SMILES) | outcome | activity change, negative = cytotoxicity | Potency
1 | C/C(=C\CO)CC/C=C(\C)C(=O)O[C@H]1[C@H](OC2OC=C(C(=O)O)C3CCC(C)(O)C23)O[C@H](CO)[C@@H](O)[C@@H]1O (stereo partly drawn) | inactive [at 17.3 µM] | – | –
2 | CCCCCCCCCCCCCCCCCCOP(=O)([O-])OC1CC[N+](C)(C)CC1 | – | 3.18% [at 17.3 µM] | –
3 | CC[C@@]1(O)C(=O)OCc2c1cc1n(c2=O)Cc2cc3c([N+](=O)[O-])cccc3nc2-1 | – | – | 16.4 µM (active)
4 | OC1COC(OCC2OC(OCCc3ccccc3)C(O)C(O)C2O)C(O)C1O (stereo not drawn) | – | 1.01% [at 17.3 µM] | –
5 | CC(=O)N1CCN(NC(=O)c2ccc(F)cc2)CC1 | inactive | – | –
6 | CC1C(=O)CC2C3C(O)CC(C(=O)O)C12CC3(C)C (stereo not drawn) | inactive | – | –
7 | COc1cc(C[C@H]2COC(=O)[C@@H]2Cc2ccc(O)c(OC)c2)ccc1O | inactive | – | –
8 | COc1cc2c(Nc3ccc(Cl)c(Cl)c3F)ncnc2cc1OCC1C[C@@H]2CN(C)C[C@@H]2C1 (stereo partly drawn) | – | – | 18.4 µM (active)
